Key:
[1] = tested on: Schistosoma mansoni schistosomula (LE); assay: XTT viability relative to DMSO control; higher = more viable (less active); settings: 72 h; 10 µM
Experimental: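 XTT/PMS was then added for a further 24 h (72 h total) and A450 was read. % viability = (sample - heat-killed control)/(DMSO control - heat-killed control) x 100, from duplicate wells in two independent experiments.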

[2] = tested on: Schistosoma mansoni schistosomula (NMRI); assay: phenotypic severity score (0-4); higher = more antischistosomal effect, active = 2 or more; settings: 10 µM
[3] = tested on: Schistosoma mansoni schistosomula (Liberian); assay: drug effect (1 - score/DMSO control score) (fraction); higher = more antischistosomal effect, active = 0.5 or more; extreme values may be limits of the assay; settings: 10 µM
Outline: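 Schistosomula of the Liberian strain of Schistosoma mansoni were mechanically transformed from cercariae, pre-incubated for at least 12 h, and placed at 50 per well in flat-bottom 96-well plates with Medium 199 containing 5% FCS. Compounds were tested in duplicate at 10 µM at 37 °C and 5% CO2, alongside wells holding 0.1% DMSO. Parasites were scored visually at 10× after 24, 48 and 72 h on a quarter-point scale running from 3 (normal) to 0 (dead). Drug effect came from the mean test-well score relative to the mean DMSO-well score, with negative values set to zero and plates accepted only when the DMSO wells averaged at least 2.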
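For phenotypic severity score (0-4) in this document: visual microscopic scoring of shape, motility and density changes versus 0.5% DMSO solvent controls, one point per descriptor, degeneracy or death scored 4, mean of duplicate wells.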

Row | SMILES | XTT viability [1] [%] | phenotypic severity score ([2]; 24 h) | phenotypic severity score ([2]; 48 h) | phenotypic severity score ([2]; 72 h) | drug effect ([3]; 24 h) | drug effect ([3]; 48 h) | drug effect ([3]; 72 h)
1 | COc1ccccc1OCCCCn1c(C2CC2)nc2ccccc21 | 76 | 0 (inactive) | 0 (inactive) | 0 (inactive) | 0.136 (inactive) | 0.2 (inactive) | 0.182 (inactive)
2 | CCc1ccc(C(NCc2nc(N)nc(N(C)C)n2)C(C)C)cc1 (configuration not stated) | 99.2 | 0 (inactive) | 0 (inactive) | 0 (inactive) | < 0 (inactive) | < 0 (inactive) | 0.111 (inactive)
3 | CC[C@H](CO)NCCN[C@H](CC)CO | 78.3 | 0 (inactive) | 0 (inactive) | 0 (inactive) | 0.15 (inactive) | 0.135 (inactive) | 0.278 (inactive)
4 | COc1cc(NC(=O)Cc2nn(C)c(=O)c3ccccc23)ccc1Cl | 104 | 0 (inactive) | 0 (inactive) | 0 (inactive) | 0.105 (inactive) | 0.111 (inactive) | 0.0625 (inactive)
5 | Cc1cc(Nc2ccc(C(F)(F)F)cc2)n2ccnc2n1 | 71.7 | 0 (inactive) | 0 (inactive) | 0 (inactive) | 0.0909 (inactive) | 0.15 (inactive) | 0.158 (inactive)
6 | O=C(c1[nH]nc2c1CCCC2)N1CCN(Cc2ccc3c(c2)OCO3)CC1 | 89.6 | 0 (inactive) | 0 (inactive) | 0 (inactive) | 0.0909 (inactive) | 0.25 (inactive) | 0.236 (inactive)
7 | CC(=O)NCC1CN(c2ccc(-c3ccc(CNCc4cn[nH]n4)cc3)c(F)c2)C(=O)O1 (configuration not stated) | 108 | 0 (inactive) | 0 (inactive) | 0 (inactive) | 0.05 (inactive) | 0.0556 (inactive) | < 0 (inactive)
8 | Clc1cccc(C(c2ccc(CN3CCNCC3)cc2)n2ccnc2)c1 (configuration not stated) | 76.1 | 1 (inactive) | 1 (inactive) | 4 (active) | 0.405 (inactive) | 0.667 (active) | 0.875 (active)
9 | O=C(NCc1cc(Cl)cc(Cl)c1)c1c(C(F)(F)F)nc2ccccn12 | 93.7 | 0 (inactive) | 1 (inactive) | 0 (inactive) | 0.158 (inactive) | 0.333 (inactive) | 0.312 (inactive)
10 | O=C(NC1CCN(c2ccnc3ccccc23)C1)c1cccc(C(F)(F)F)c1 (configuration not stated) | 103 | 0 (inactive) | 0 (inactive) | 0 (inactive) | 0.135 (inactive) | 0.556 (active) | 0.938 (active)
11 | COc1ccc(-c2nc(-c3cccc(NC(=O)Cc4ccc(F)cc4)c3)no2)cc1OC | 137 | 0 (inactive) | 0 (inactive) | 1 (inactive) | 0.182 (inactive) | 0.2 (inactive) | 0.182 (inactive)
12 | CCN(CC)C(=O)N1CCN(C)CC1 | 95.5 | 0 (inactive) | 0 (inactive) | 0 (inactive) | 0.15 (inactive) | 0.222 (inactive) | 0.375 (inactive)
13 | Nc1cccnc1Nc1ccc(Cl)cc1 | 157 | 0 (inactive) | 0 (inactive) | 0 (inactive) | 0.15 (inactive) | 0.278 (inactive) | 0.375 (inactive)
14 | Cc1ncc(-c2ccnc(Nc3ccc(S(C)(=O)=O)cc3)n2)n1C(C)C | 66.9 | 0 (inactive) | 0 (inactive) | 0 (inactive) | 0.15 (inactive) | 0.135 (inactive) | 0.167 (inactive)
15 | CCc1cc(=O)n(C)c(SC(C)C(=O)Nc2ccc(F)cc2)n1 (configuration not stated) | 115 | 0 (inactive) | 0 (inactive) | 1 (inactive) | 0.135 (inactive) | 0.111 (inactive) | < 0 (inactive)
16 | COc1ccc2nccc(NC(=O)C3CCN(CCc4ccc(Cl)cc4)CC3)c2n1 | 77.2 | 0 (inactive) | 0 (inactive) | 0 (inactive) | 0.05 (inactive) | 0.0556 (inactive) | 0.111 (inactive)
17 | Cc1cc(O)nc(-n2nc(C)cc2C)n1 | 93.1 | 0 (inactive) | 0 (inactive) | 0 (inactive) | 0.15 (inactive) | 0.243 (inactive) | 0.576 (active)
18 | Nc1ncnc2[nH]nc(Cc3cccc4ccccc34)c12 | 94.1 | 1 (inactive) | 2 (active) | 3 (active) | 0.243 (inactive) | 0.333 (inactive) | 0.562 (active)

Row | SMILES | XTT viability [1] [%] | phenotypic severity score ([2]; 24 h) | phenotypic severity score ([2]; 48 h) | phenotypic severity score ([2]; 72 h) | drug effect ([3]; 24 h) | drug effect ([3]; 48 h) | drug effect ([3]; 72 h)
19 | O=C(Nc1cnc2ccccc2c1)c1cccc(-n2cnnn2)c1 | 85.7 | 0 (inactive) | 0 (inactive) | 0 (inactive) | < 0 (inactive) | < 0 (inactive) | 0.0303 (inactive)
20 | Cc1ccc(NC(=O)c2nc[nH]c2C(=O)Nc2nc3ccccc3[nH]2)c(C)c1 | 50.8 | 3 (active) | 4 (active) | 4 (active) | 0.273 (inactive) | 0.4 (inactive) | 0.278 (inactive)
21 | CNC(=O)c1cc(S(=O)(=O)N2CCN(c3ccccn3)CC2)cs1 | 73.4 | 0 (inactive) | 0 (inactive) | 0 (inactive) | 0.1 (inactive) | 0.135 (inactive) | 0.111 (inactive)
22 | Cc1nn(C)cc1C(C)Nc1nncc(-c2ccc(C(F)(F)F)cc2)n1 (configuration not stated) | 77.5 | 0 (inactive) | 0 (inactive) | 0 (inactive) | 0.136 (inactive) | 0.1 (inactive) | 0.105 (inactive)
23 | Nc1ncc(-c2ccc(C(F)(F)F)nc2)cc1-c1ccc(C(F)(F)F)nc1 | 79.3 | 0 (inactive) | 0 (inactive) | 0 (inactive) | 0.182 (inactive) | 0.15 (inactive) | 0.127 (inactive)
24 | N#Cc1nc(-c2ccccc2F)oc1NCCc1ccccc1 | 94 | 0 (inactive) | 0 (inactive) | 0 (inactive) | 0.2 (inactive) | 0.111 (inactive) | 0.125 (inactive)
25 | N#CCN(CCCCN1CCN(c2ccc(F)cc2)CC1)C(=O)OCc1ccccc1 | 118 | 0 (inactive) | 0 (inactive) | 0 (inactive) | 0.0811 (inactive) | 0.111 (inactive) | 0.125 (inactive)
26 | N=C(N)Nc1ccc(-c2ccc(-c3ccc(N=C(N)N)c(Cl)c3)o2)cc1Cl | 89.7 | 0 (inactive) | 0 (inactive) | 0 (inactive) | < 0 (inactive) | < 0 (inactive) | 0.0625 (inactive)
27 | NC(CC(=O)c1ccc(Cl)cc1Cl)C(Cl)(Cl)Cl (configuration not stated) | 69.2 | 0 (inactive) | 0 (inactive) | 0 (inactive) | 0.0455 (inactive) | 0.1 (inactive) | 0.158 (inactive)
28 | COc1ccc(C(=N)N)cc1-c1cn(-c2ccc(C(=N)N)cc2)nn1 | 69.3 | 0 (inactive) | 0 (inactive) | 0 (inactive) | 0.05 (inactive) | 0.0811 (inactive) | 0.0909 (inactive)
29 | Cc1ccc2c(c1C)NC(=O)C21NN=C(c2ccccc2)S1 (configuration not stated) | 125 | 2 (active) | 0 (inactive) | 0 (inactive) | < 0 (inactive) | 0.135 (inactive) | 0.222 (inactive)
30 | CN1CCN(S(=O)(=O)c2ccc(-c3ccc4c(Nc5ncc(Cl)cn5)ccnc4c3)cc2)CC1 | 32.4 | 2 (active) | 4 (active) | 4 (active) | 0.6 (active) | 0.611 (active) | 0.625 (active)
31 | O=C(Nc1c(O)cccc1-c1nc2c(C(=O)O)cccc2o1)c1cc(-c2ccccc2)on1 | 80.2 | 0 (inactive) | 0 (inactive) | 0 (inactive) | 0.05 (inactive) | 0.027 (inactive) | 0.0303 (inactive)
32 | Cc1noc(C)c1C(=O)N1CCCC(c2[nH]c3c(C)cccc3c2-c2ccncc2)C1 (configuration not stated) | 67.5 | 4 (active) | 4 (active) | 4 (active) | 0.35 (inactive) | 0.5 (active) | 0.778 (active)
33 | CCc1c(C)nc(-n2nc(C)cc2NC(=O)c2ccccc2SC)[nH]c1=O | -1.13 | 0 (inactive) | 1 (inactive) | 3 (active) | 0.273 (inactive) | 0.95 (active) | 1 (active)
34 | FC(F)(F)c1cccc(-c2nc3c(NCc4ccncc4)nccc3[nH]2)c1 | 90.7 | 0 (inactive) | 0 (inactive) | 0 (inactive) | 0.15 (inactive) | 0.0811 (inactive) | 0.152 (inactive)
35 | Cc1cc(NC(=O)c2ccc(S(=O)(=O)N(Cc3ccccc3)C(C)C)cc2)no1 | 106 | 1 (inactive) | 0 (inactive) | 0 (inactive) | 0.135 (inactive) | 0.444 (inactive) | 0.25 (inactive)
36 | O=C(Nc1nc(-c2ccccn2)cs1)c1cncn1-c1ccccc1 | 68.7 | 0 (inactive) | 0 (inactive) | 0 (inactive) | 0.0909 (inactive) | 0.15 (inactive) | 0.236 (inactive)

From the supplement of paper PMC6805474
